# In the library only some 3.8% were active in any assay of this set; here they are far more common.
# A549 viability: A549 cytotoxicity, counter-screen for Nrf2 inhibitors. AID 504648. A549 ARE-Fluc cells, CellTiter-Fluor viability, 18-24 h. 0.16% of 390,000 active. Potency, µM (titrated, usually from 46 µM), inactives show at the highest dose activity change, negative = cytotoxicity, usual class: inhibitors; also: % is scaled to controls: 0 for no effect and ±100 for the full control effect
#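 Cytotoxicity counterscreen: CellTiter-Fluor fluorescence was measured in A549 ARE_Fluc cells after 18-24 h of compound exposure in a concentration series. The subsequent BugLite luminescent read reports ARE-luciferase activity.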
# S2 tox: cell viability loss in ATXN counter-screen | 0.49% of 400,000 active | S2 cells (HEK-293 line with an ATXN2-luciferase reporter) viability, CellTiter-Fluor protease fluorescence, 24 h | Potency, µM (highest dose often 56.7 µM), actives largely listed as cytotoxic | AID 651635; also: nearly all actives have a fitted effect of over 40% in size
# TGFb SMAD3 inh: blocks TGF-b signaling; Potency, µM (series often up to 46.1 µM), without a hit: at the highest dose activity, negative = inhibition, actives largely listed as inhibitors; HepG2 CAGA-GFP TGF-b/SMAD3 reporter, GFP fluorescence, 18 h; TGF-beta stimulated, 500 pg/mL final; 1.2% of 410,000 active; also: % is scaled to controls: 0 for no effect and ±100 for the full control effect; nearly all actives have a fitted effect of over 65% in size
#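 Smad-responsive CAGA-GFP expression was quantified in HEPG2 cells exposed to compounds and 500 pg/mL final TGF-beta for 18 h at 37 degrees C; unstimulated wells defined full inhibition.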
# HepG2 tox-1: kills HepG2 cells in TGF-b inhibitor counter-screen; AID 588856; HepG2 CAGA-GFP viability, ATP luminescence, 18 h; 0.76% of 410,000 active; Potency, µM (doses to about 46.1 µM), for the others: top-dose activity change, negative = cytotoxicity, usual class: cytotoxic
#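 HepG2 CAGA-GFP cells (1000/well, DMEM with 1% FBS) received compound, then TGF-beta at 500 pg/mL final, and were incubated 18 hours at 37 degrees C. Viability was read by CellTiter-Glo luminescence. Media-only wells were set as complete cell-killing and DMSO as no toxicity.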
# ATXN2 expr inh: reduces ATXN2 reporter expression in HEK-293 cells; HEK-293 ATXN2-luciferase reporter, luminescence, 24 h; 0.72% of 360,000 active; Potency, µM (top dose mostly 57 µM), for the others: top-dose activity change, negative = inhibition, usual class: inhibitors; AID 1745845; also: % is scaled to controls: 0 for no effect and ±100 for the full control effect; nearly all actives have a fitted effect of over 55% in size
#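 ATXN2-luciferase reporter cells (luciferase flanked by upstream and downstream ATXN2 gene portions) were treated 24 h at 37 °C with compounds at up to 57 uM. SteadyGlo luminescence gave expression; GF-AFC fluorescence gave viability.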
# Nrf2 block: Nrf2 pathway inhibition; A549 ARE-Fluc reporter, luciferase luminescence, 18-24 h; Potency, µM (top dose mostly 46 µM), inactives show at the highest dose activity change, negative = inhibition, hits mostly inhibitors; 2.1% of 360,000 active; AID 504444; also: % is scaled to controls: 0 for no effect and ±100 for the full control effect; nearly all actives have a fitted effect of over 60% in size
#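 Reporter: ARE-Fluc in A549. Exposure: 18-24 h, 37 °C, 5% CO2, 5% FBS OPTI-MEM. Readouts: fluorescent cytotoxicity (CellTiter-Fluor), then luminescent Nrf2 signal after BugLite.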
# TGFb CAGA inh: TGF-b pathway inhibition, cherry-pick retest; shares compounds with TGFb SMAD3 inh; HepG2 CAGA-GFP TGF-b reporter, GFP fluorescence, 18 h; cells stimulated with TGF-beta, 500 pg/mL; Potency, µM (highest dose often 46.1 µM), inactives show at the highest dose activity, negative = inhibition, hits mostly inhibitors; 63% of 1,600 active; AID 720534; also: % is scaled to controls: 0 for no effect and ±100 for the full control effect; nearly all actives have a fitted effect of over 65% in size
# HepG2 tox-2: toxic to HepG2 cells in TGF-b counterscreen; shares compounds with TGFb SMAD3 inh; HepG2 CAGA-GFP viability, ATP luminescence, 18 h; cells stimulated with TGF-beta, 500 pg/mL; Potency, µM (highest dose often 46.1 µM), inactives show at the top dose activity, negative = cytotoxicity, usual class: inhibitors; 27% of 1,600 active; AID 720535; also: % is scaled to controls: 0 for no effect and ±100 for the full control effect; nearly all actives have a fitted effect of over 70% in size
# TGFb CCL64 inh: orthogonal confirmation of TGF-b inhibitors in CCL64 cells; CCL64 CAGA-GFP reporter, TGF-b stimulated, GFP fluorescence, 18 h; 41% of 1,600 active; shares compounds with TGFb SMAD3 inh; AID 720536; Potency, µM (highest dose often 46.1 µM), for the others: top-dose activity, negative = inhibition, most hits filed as inhibitors; also: nearly all actives have a fitted effect of over 65% in size
# TGFb COP inh: blocks TGF-b signaling in HepG2 COP reporter. 3% of 1,600 active. Potency, µM (series often up to 46.1 µM), without a hit: top-dose activity, negative = inhibition, usual class: inhibitors. shares compounds with TGFb SMAD3 inh. AID 720537. HepG2 COP-GFP TGF-b reporter, GFP fluorescence, 18 h; cells stimulated by added recombinant TGF-beta; also: nearly all actives have a fitted effect of over 70% in size
# Numbers without * were called inactive; i = inactive; ? = inconclusive; / = not tested or not shown. Calls follow the shape of the dose curve; as a rule, active = well fitted curve in the direction sought with a large enough effect; inconclusive = small, poorly fitted or top-dose-only effect, or another doubt; inactive = no such curve, though single readings can be large; an effect the other way counts as inactive or inconclusive. Potency is read from the fitted curve at half-maximal effect.
SMILES,A549 viability,S2 tox,TGFb SMAD3 inh,HepG2 tox-1,ATXN2 expr inh,Nrf2 block,TGFb CAGA inh,HepG2 tox-2,TGFb CCL64 inh,TGFb COP inh
COc1ccc(-c2nc3sc(CCNC(=O)c4cccc(C(F)(F)F)c4)c(C)n3n2)cc1,-17%,i,-22%,-31%,23%,/,/,/,/,/
Cc1ccccc1-c1nnc(-c2cccs2)o1,3%,i,?,-15%,/,99%,/,/,/,/
CC=Cc1cc2c(c(=O)o1)C(=O)C(O)C(C)O2 (stereo not given),-23%,/,11µM*,-17%,?,-30%,5.2µM*,21µM*,?,20%
Cc1ccc(OCCNC(=O)/C=C/c2ccc([N+](=O)[O-])cc2)cc1C,17%,i,?,0%,-7%,10%,-23%,-2%,-9%,2%
CCOC(=O)c1c(NC(=O)COC(=O)Cn2c(C)nc3ccccc32)sc2c1CCCC2,-2%,i,8%,-16%,4%,1%,/,/,/,/
COc1cc(OC)cc(C(=O)N[C@H](C(=O)Nc2nc(-c3ccc(OC)c(OC)c3)cs2)C(C)C)c1,-3%,i,13µM*,-16%,/,7.3µM*,15µM*,-7%,-18%,23%
O=C(CCN1CCOCC1)c1ccc2c(c1)OCCO2,-2%,i,10µM*,-99%,-6%,-6%,21µM*,23µM*,?,?
COc1ccc(/C=C(\NC(=O)c2ccco2)C(=O)NCc2ccco2)cc1,-6%,i,2%,17%,5%,4%,/,/,/,/
CC(C)C[C@@H](CN1CCCC1CN1C(=S)NC[C@@H]1Cc1ccc(O)cc1)N1C[C@H](Cc2ccc(O)cc2)N(CCc2ccccc2)C1=S (stereo not given in full),?,28µM*,5.6µM*,6.3µM*,?,?,15µM*,?,8.2µM*,-3%
Cc1sc2nc(CSc3ccccc3)nc(N3CCC(C(N)=O)CC3)c2c1C,1%,?,?,-4%,/,?,/,/,/,/
O=C(CN1C2CCCC1CC(NC(=O)C1CCCCC1)C2)Nc1ccccc1C(F)(F)F (stereo not given),-8%,?,?,-13%,?,23µM*,18µM*,?,?,-3%
O=C1C(Cl)=C(NCc2cccnc2)C(=O)c2ccccc21,?,?,3.2µM*,1.4µM*,?,?,4.6µM*,6.5µM*,?,16µM*
CC1(C(=O)NS(=O)(=O)c2ccccc2OC(F)(F)F)CCN1C(=O)c1ccco1 (stereo not given),/,i,7%,-2%,6%,/,/,/,/,/
O=C(NCc1ccncc1)c1ccc2nc(Cc3ccccc3F)oc2c1,0%,i,?,2%,-4%,?,?,-14%,16%,-18%
O=C(Nc1ccc(S(=O)(=O)NC2=NCCCCC2)cc1)c1cccs1,-2%,i,0%,-14%,/,-16%,/,/,/,/
Cc1cccc(CS(=O)(=O)c2ncc(Cl)c(C(=O)Nc3c(C)cccc3C)n2)c1,?,?,6.3µM*,10µM*,-18%,15µM*,4.6µM*,9.2µM*,4.6µM*,?
COc1ccccc1-c1nnc(N)s1,-9%,i,5%,19%,-4%,-5%,/,/,/,/
O=[N+]([O-])c1cnc(Sc2ccncn2)s1,-5%,3.2µM*,2.2µM*,-109%,/,-3%,3.7µM*,2.9µM*,2.1µM*,3.7µM*
COC(=O)c1ccc(C)c(NS(=O)(=O)c2ccc(OC)cc2)c1,-14%,?,?,-3%,0%,?,?,-1%,?,-7%
C(=C\c1ccccc1)/CN1CCN(C(CCc2ccccc2)c2nnnn2C2CCCC2)CC1 (stereo not given),/,?,11µM*,-3%,-29%,/,21µM*,?,?,60%
CCCC1NC(=O)c2cc3ccccc3cc2-n2c1nc1ccc(F)cc1c2=O (stereo not given),/,?,-10%,-31%,?,/,/,/,/,/
CCCCNc1c(-c2ccc(OC)c(SC(C)CC)c2)nc2ccc(Cl)cn12 (stereo not given),-12%,?,10µM*,-6%,-20%,7%,?,-19%,?,-5%
C(=C\c1ccccc1)/CN1CCN(C(c2cccs2)c2nnnn2Cc2ccccc2)CC1 (stereo not given),/,?,11µM*,-9%,?,/,16µM*,?,?,59%
O=C(Nc1ccc(F)cc1)c1nc(S(=O)(=O)Cc2ccccc2)ncc1Cl,?,/,5µM*,7.1µM*,?,?,3.3µM*,15µM*,2.6µM*,?
O=C(NCCc1nnc2n1CCN(Cc1ccc(F)c(F)c1)CC2)c1ccoc1,/,i,/,/,/,/,/,/,/,/
CC(C)(C)c1ccc(O)c(/C=N\O)c1,-1%,i,3%,-36%,34%,-7%,/,/,/,/
COc1ccc2[nH]c3c(c2c1)CCN1C(=O)N([C@@H](C)C(=O)NCCc2ccc(OC)c(OC)c2)C(=O)[C@]31C,6%,i,-6%,-26%,-18%,?,/,/,/,/

# Assay outcomes deposited in PubChem BioAssay by National Center for Advancing Translational Sciences (NCATS).
